Our source for the outcome values is PubChem BioAssay AID651642 (Sanford-Burnham Center for Chemical Genomics, 2012).

Calls of active or inactive are those of the source.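 Rule for the calls: active = average half-effect concentration of 10 µM or less in every one of the four cell panels; inactive = the rest.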

In this assay the test system is H9c2. In words: protection of cardiomyocytes from stress damage, SAR follow-up, cell-based, panel, H9c2 and HL-1, H2O2, 2-deoxyglucose, ATP luminescence (AID 651642). Particulars: H9c2/HL-1 cardiomyocyte 2-deoxyglucose damage, mean of runs, with 2-deoxyglucose.
As to `COc1ccc2c(c1OC)C(=O)N1c3ccccc3C(=O)N(Cc3cccc(Cl)c3Cl)C21` (configuration not stated), the outcome was active.

Consider `CCOC(=O)c1ccc(NC(=O)c2cc(-c3cc(OC)c(OC)c(OC)c3)nc3ccccc23)cc1`, for which the compound was called inactive.

As for `CCOC(=O)c1cccc(NC(=O)c2cc(-c3cc(OC)c(OC)c(OC)c3)nc3ccc(Br)cc23)c1`, the result was inactive.

For `COc1cc(-c2cc(C(=O)NCC(=O)Nc3ccc(C(C)=O)cc3)c3cc(C)ccc3n2)cc(OC)c1OC`, the call was active.

Regarding `COc1ccc2c(c1OC)C(=O)N1c3ccccc3C(=O)N(Cc3ccccc3C)C21` (configuration not stated), the compound was called inactive.

With `COc1cc(-c2cc(C(=O)NCC(=O)O)c3ccccc3n2)cc(OC)c1OC`, the result was inactive.

For the compound `COc1cc(-c2cc(C(=O)Nc3cccc(C(C)=O)c3)c3ccccc3n2)cc(OC)c1OC`, the result was inactive.

Turning to `COc1ccc2c(c1OC)C(=O)N1c3ccccc3C(=O)N(Cc3cccc(Br)c3)C21` (configuration not stated), the compound was classed as inactive.

With `COc1ccc2nc(-c3cc(OC)c(OC)c(OC)c3)cc(C(=O)Nc3cccc(C(C)=O)c3)c2c1`, the call was inactive.

Regarding `COc1cc(-c2cc(C(=O)Nc3cccc(C#N)c3)c3ccccc3n2)cc(OC)c1OC`, the result was inactive.

Take `CCOC(=O)c1cccc(NC(=O)c2cc(-c3cc(OC)c(OC)c(OC)c3)nc3c(Cl)cccc23)c1`: the result was inactive.

Turning to `COc1cc(-c2cc(C(=O)Nc3cccc(C(C)=O)c3)c3cc(C)ccc3n2)cc(OC)c1OC`, the call was inactive.

As to `COc1ccc2nc(-c3cc(OC)c(OC)c(OC)c3)cc(C(=O)NCC(=O)Nc3cccc(C(C)=O)c3)c2c1`, the result was active.

Turning to `COc1cc(-c2cc(C(=O)NCC(=O)Nc3ccc(C(C)=O)cc3)c3ccccc3n2)cc(OC)c1OC`, the compound was called inactive.

Regarding `COc1cc(-c2cc(C(=O)Nc3cccc(C(C)=O)c3)c3cccc(Cl)c3n2)cc(OC)c1OC`, the call was inactive.

Turning to `COc1cc(-c2cc(C(=O)NCC(=O)Nc3cccc(C(C)=O)c3)c3cc(C)ccc3n2)cc(OC)c1OC`, the result was inactive.

In the case of `COc1ccc2c(c1OC)C(=O)N1c3ccccc3C(=O)N(Cc3ccccc3Cl)C21` (configuration not stated), the result was inactive.

Consider `COC(=O)CNC(=O)c1cc(-c2cc(OC)c(OC)c(OC)c2)nc2ccccc12`, for which the compound was called inactive.

In the case of `COc1ccc2c(c1OC)C(=O)N1c3ccccc3C(=O)N(Cc3cccc(C)c3)C21` (configuration not stated), the compound was classed as inactive.

Consider `CCOC(=O)c1cccc(NC(=O)CNC(=O)c2cc(-c3cc(OC)c(OC)c(OC)c3)nc3ccc(Br)cc23)c1`, for which the compound was classed as active.

Consider `COc1ccc2c(c1OC)C(=O)N1c3ccccc3C(=O)N(Cc3ccccn3)C21` (configuration not stated), for which the compound was called inactive.

For `COc1ccc2c(c1OC)C(=O)N1c3ccccc3C(=O)N(Cc3ccncc3)C21` (configuration not stated), the compound was classed as inactive.

`CCOC(=O)c1cccc(NC(=O)CNC(=O)c2cc(-c3cc(OC)c(OC)c(OC)c3)nc3ccccc23)c1`: the result was inactive.

With `COc1cc(-c2cc(C(=O)Nc3cccc(C(=O)NCc4ccccc4)c3)c3ccccc3n2)cc(OC)c1OC`, the compound was classed as active.

In the case of `COc1cc(-c2cc(C(=O)Nc3cccc(C(C)=O)c3)c3ccc(Cl)cc3n2)cc(OC)c1OC`, the outcome was inactive.

Take `CCOC(=O)c1cccc(NC(=O)c2cc(-c3cc(OC)c(OC)c(OC)c3)nc3cc(Cl)ccc23)c1`: the compound was classed as inactive.

For the compound `CCNC(=O)c1cccc(NC(=O)c2cc(-c3cc(OC)c(OC)c(OC)c3)nc3ccccc23)c1`, the call was inactive.

For the compound `COc1ccc2c(c1OC)C(=O)N1c3ccccc3C(=O)N(Cc3ccccc3Br)C21` (configuration not stated), the outcome was inactive.

For the compound `COc1ccc2c(c1OC)C(=O)N1c3ccccc3C(=O)N(Cc3cccc(F)c3)C21` (configuration not stated), the outcome was inactive.

`CCOC(=O)c1cccc(NC(=O)CNC(=O)c2cc(-c3cc(OC)c(OC)c(OC)c3)nc3c(Cl)cccc23)c1`: the compound was classed as inactive.

Turning to `CCOC(=O)c1cccc(NC(=O)c2cc(-c3cc(OC)c(OC)c(OC)c3)nc3ccc(OC)cc23)c1`, the call was inactive.

With `COc1ccc2c(c1OC)C(=O)N1c3ccccc3C(=O)N(Cc3ccc(C)cc3C)C21` (configuration not stated), the compound was classed as inactive.
